From PubChem BioAssay come the findings set out here.

Structures are written as SMILES. Records with an inconclusive call do not appear. Activity calls are given as the source filed them.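 How the source made its calls, unless noted: active means GFP response, as percent of the DMSO control, above the screen-wide mean plus 3 SD, about 139; inconclusive means no response measured because the compound's own fluorescence interfered; inactive means the rest.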

Test [1] is described as follows: yeast TOR pathway RPL19A-GFP modulators, primary screen, cell-based, S. cerevisiae, multiplex flow cytometry (AID 1862; in the data active means percent of DMSO control GFP below about 86%;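 further: lower values mimic rapamycin by blocking the RPL19A rise seen in DMSO cells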). The conditions noted are these: S. cerevisiae RPL19A-GFP strain, flow cytometry fluorescence, 3 h; at 10 µM; stronger effect = lower value.
The nature of test [2]: modulators of MEP2-GFP levels in yeast, primary screen, S. cerevisiae, multiplex flow cytometry (AID 1867).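 Further: median GFP channel fluorescence of barcode-gated MEP2-GFP cells measured by flow cytometry.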 The settings on record: S. cerevisiae MEP2-GFP strain, 3 h, at 10 µM, stronger effect = higher value, 100% means same as DMSO wells. (In flow cytometry, cells or beads pass a laser one at a time.)
Test [3] is described as follows: modulators of CIT2-GFP expression in yeast, primary screen, S. cerevisiae, GFP fusion, multiplex flow cytometry (AID 1870;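 active means percent response above a set limit, the screen-wide mean plus 3 SD, cut at about 130% in these data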;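 further: barcoded CIT2-GFP strain pooled with four other GFP strains with rapamycin as positive control; median GFP fluorescence per well over plate mean of DMSO wells so 100% = DMSO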). The conditions noted are these: 3 h, at 10 µM, stronger effect = higher value.
Test [4] in a line: modulators of LAP4-GFP expression in yeast, primary screen, S. cerevisiae, multiplex flow cytometry (AID 1873;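 active means GFP signal, as percent of the solvent control, above the screen mean plus 3 SD, about 149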). The conditions noted are these: 3 h, at 10 µM, stronger effect = higher value.
The nature of test [5]: modulators of AGP1-GFP expression in yeast TOR pathway, primary screen, cell-based, multiplex flow cytometry, S. cerevisiae (AID 1887;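 active means GFP signal above the screen-wide mean plus 3 SD, that is over about 124.5% of the solvent control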;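 further: AGP1-GFP fusion strain of S. cerevisiae within a five-strain barcoded multiplex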). The conditions noted are these: 3 h, at 10 µM, stronger effect = higher value.
The nature of test [6]: inhibitors of CD8+ T cell-vesicle binding, pilot screen, LFA-1/ICAM-1 modulator project, MLPCN validation set, flow cytometry (AID 2523;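 active means response below a set limit, under 55% cells CD8-positive and vesicle-bound, and CD8 cells' 90th-percentile brightness under 279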;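 on vesicle binding response: mean PE anti-B7-1 fluorescence of CD8+ cells relative to row control; 100% = QL9-loaded vesicles with DMSO vehicle in the same plate row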). The settings on record: 2C mouse CD8+ T cells, at 7 µM, stronger effect = lower value; double positive events: measured here: CD8+/vesicle+ event percentage.
Test [7] addresses Integrin beta-1 (Homo sapiens) + Integrin alpha-4 (Homo sapiens) (UniProt P13612+P05556). As to the kind of experiment: inhibition of HUTS-21 binding to VLA-4, pilot screen, VLA-4 allosteric modulator project, U937 cells, HUTS-21 mAb, flow cytometry, validation set (AID 2674;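 active means inhibition above 50%, about 3 SD of the validation set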;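 further: antibody binding induced by the VLA-4 ligand LDV present at three times its Kd; 0% = LDV ligand with antibody and no compound and 100% = antibody without LDV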). The conditions noted are these: HUTS-21 LIBS mAb binding, at 6.7 µM, stronger effect = higher value, binding induced by LDV ligand.

Test [8] can be described thus: superoxide lowering in aged yeast cells, pilot screen, validation compound set (AID 2706;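 active means superoxide response below 65% of plate, a cut near 3 SD across the whole screen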;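 further: yeast exposed to compound for one week at 30 degrees C before staining; 100% = mean of all compound wells on the same plate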). The settings on record: S. cerevisiae aging, superoxide DHE fluorescence; at 10 µM; stronger effect = lower value.
Test [9] addresses Beta-adrenergic receptor kinase 1 (Homo sapiens) (UniProt P25098). As to the kind of experiment: GRK2 binders displacing RNA aptamer, biochemical, validation, human GRK2, bead flow cytometry (AID 488806;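 active means aptamer binding inhibition above 30%, about 3 SD of noise from non-fluorescent compounds; inactive means inhibition at or below 30%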). The conditions noted are these: bead-bound GRK2, FAM-aptamer displacement, at 10 µM, stronger effect = higher value.
The target in test [10] is Beta-2 adrenergic receptor (Homo sapiens) (UniProt P07550). Put plainly: beta2AR agonists driving receptor internalization, pilot screen, cell-based, FAP fluorogen, flow cytometry, validation set (AID 504459;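 active means percent response above 42, roughly 3 SD of non-fluorescent test compounds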;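 further: agonist-driven loss of surface beta2AR via internalization measured by FAP dye flow cytometry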). The settings on record: Am2.2-beta2AR cells, FAP surface receptor flow cytometry; at 10 µM; stronger effect = higher value.
Sequence of Beta-2 adrenergic receptor (Homo sapiens) (P07550 whole entry, looked up): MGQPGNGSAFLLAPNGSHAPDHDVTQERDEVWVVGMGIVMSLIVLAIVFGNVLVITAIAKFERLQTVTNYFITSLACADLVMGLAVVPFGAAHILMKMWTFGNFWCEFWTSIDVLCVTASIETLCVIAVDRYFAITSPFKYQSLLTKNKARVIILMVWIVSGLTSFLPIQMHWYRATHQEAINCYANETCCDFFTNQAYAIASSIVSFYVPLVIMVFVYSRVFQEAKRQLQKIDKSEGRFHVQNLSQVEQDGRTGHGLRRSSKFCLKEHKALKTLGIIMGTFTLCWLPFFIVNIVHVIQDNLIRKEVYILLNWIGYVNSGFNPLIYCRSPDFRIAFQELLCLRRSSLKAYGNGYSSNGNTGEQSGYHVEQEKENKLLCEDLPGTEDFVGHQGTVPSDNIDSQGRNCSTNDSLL
Test [11] has as its target AP-2 complex subunit beta (Homo sapiens) (UniProt P63010). As to the kind of experiment: inhibitors of arrestin peptide binding to AP2, pilot screen, biochemical, validation set, GST-AP2 beads, flow cytometry (AID 504541;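 active means inhibition above 54%, about 3 SD of non-fluorescent compounds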;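 further: AP2 carries R879A mutation and is captured from E. coli lysate; bead-bound FITC arrestin peptide fluorescence measuring arrestin peptide binding to AP2; 0% = DMSO wells and 100% = excess unlabeled arrestin peptide control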). The conditions noted are these: FITC arrestin peptide, at 10 µM, stronger effect = higher value, AP2 beta2 appendage fragment, R879A mutant.
Test [12] can be described thus: yeast V-ATPase proton transport modulators, S. cerevisiae, pHLuorin, HTS validation (AID 504600; in the data active means response above about 15%;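 further: plate controls were DMSO for no effect and reference compound for full effect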). The settings on record: S. cerevisiae pHLuorin cytosolic pH, at 10 µM, stronger effect = higher value.
For test [13], the system named is anti-desmoglein-3 scFv antibody binding to human DSG3. As to the kind of experiment: inhibitors of anti-DSG3 scFv binding to DSG3, pilot screen, biochemical, validation compound set, bead-based, flow cytometry (AID 588368;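 active means binding below the plate cutoff, the plate median minus 3 SD, with a reading above zero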;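 further: signal is the median channel fluorescence of bead-bound GFP antibody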). The conditions noted are these: Protein G beads, DSG3-Fc, scFv-GFP binding, at 10 µM, stronger effect = lower value.
Test [14] can be described thus: inhibitors of fungal efflux pumps CDR1, CDR2, MDR1, pilot screen, validation compound set, multiplex, phenotypic (AID 588506;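 active means efflux inhibition above 0.42, the validation set average plus 4 SD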;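 further: Nile Red retained in cells so higher fluorescence means more efflux inhibition; 0 = negative control wells and 1 = enniatin B 25 µM full block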). The settings on record: S. cerevisiae pump-expressing triplex, Nile Red efflux flow cytometry; at 10 µM; stronger effect = higher value; the pumps come from Candida albicans.
Test [15] addresses ATP-binding cassette sub-family B member 6 (Homo sapiens) (UniProt Q9NP58). As to the kind of experiment: ABCB6 transporter inhibitors, pilot screen, K562-ABCB6 cells, flow cytometry, validation set (AID 588550;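 active means inhibition above the screen-wide mean plus 3 SD, about 51%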;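 further: 0% = DMSO wells and 100% = benzethonium chloride 70 µM positive control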). The conditions noted are these: K562-ABCB6 porphyrin accumulation, 1 h, at 10 µM, stronger effect = higher value.
Test [16] in a line: promoters of myeloid differentiation in arrested cells, primary screen, cell-based, GFP/MAC1 double positive, flow cytometry, validation set (AID 588685;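 active means differentiation response of at least 50%, scaled between solvent and reference control, from cells with both markers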;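 further: compound exposure lasts four days before antibody staining and flow analysis; 0% = DMSO wells and 100% = 5 µM fulvestrant positive control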). The settings on record: ER-HoxA9 marrow cells, stronger effect = higher value, normalized: vehicle 0, fulvestrant 100.

Sequence of Integrin beta-1 (Homo sapiens) + Integrin alpha-4 (Homo sapiens) (P05556 whole entry, looked up): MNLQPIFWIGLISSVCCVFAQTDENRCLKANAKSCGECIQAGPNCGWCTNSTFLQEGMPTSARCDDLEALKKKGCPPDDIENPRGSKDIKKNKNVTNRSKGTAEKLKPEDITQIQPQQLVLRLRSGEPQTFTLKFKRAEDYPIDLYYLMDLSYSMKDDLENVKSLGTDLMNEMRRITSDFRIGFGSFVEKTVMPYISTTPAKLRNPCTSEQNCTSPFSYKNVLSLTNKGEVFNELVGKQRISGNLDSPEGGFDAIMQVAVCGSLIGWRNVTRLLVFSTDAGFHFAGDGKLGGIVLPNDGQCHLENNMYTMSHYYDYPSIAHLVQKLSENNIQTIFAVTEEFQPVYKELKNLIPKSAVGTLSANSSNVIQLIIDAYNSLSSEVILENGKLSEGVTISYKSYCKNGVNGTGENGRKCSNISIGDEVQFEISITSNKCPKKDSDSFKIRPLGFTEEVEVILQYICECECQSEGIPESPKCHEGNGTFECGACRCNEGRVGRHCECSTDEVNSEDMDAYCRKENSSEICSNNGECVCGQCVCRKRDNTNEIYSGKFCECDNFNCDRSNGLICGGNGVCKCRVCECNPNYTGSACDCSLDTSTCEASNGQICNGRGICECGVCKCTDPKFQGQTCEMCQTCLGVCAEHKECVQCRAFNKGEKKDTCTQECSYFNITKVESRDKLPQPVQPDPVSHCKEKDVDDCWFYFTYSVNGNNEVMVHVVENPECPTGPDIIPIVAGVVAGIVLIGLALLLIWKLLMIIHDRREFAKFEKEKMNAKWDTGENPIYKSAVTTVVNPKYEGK
Sequence of Integrin beta-1 (Homo sapiens) + Integrin alpha-4 (Homo sapiens) (P13612 whole entry, looked up): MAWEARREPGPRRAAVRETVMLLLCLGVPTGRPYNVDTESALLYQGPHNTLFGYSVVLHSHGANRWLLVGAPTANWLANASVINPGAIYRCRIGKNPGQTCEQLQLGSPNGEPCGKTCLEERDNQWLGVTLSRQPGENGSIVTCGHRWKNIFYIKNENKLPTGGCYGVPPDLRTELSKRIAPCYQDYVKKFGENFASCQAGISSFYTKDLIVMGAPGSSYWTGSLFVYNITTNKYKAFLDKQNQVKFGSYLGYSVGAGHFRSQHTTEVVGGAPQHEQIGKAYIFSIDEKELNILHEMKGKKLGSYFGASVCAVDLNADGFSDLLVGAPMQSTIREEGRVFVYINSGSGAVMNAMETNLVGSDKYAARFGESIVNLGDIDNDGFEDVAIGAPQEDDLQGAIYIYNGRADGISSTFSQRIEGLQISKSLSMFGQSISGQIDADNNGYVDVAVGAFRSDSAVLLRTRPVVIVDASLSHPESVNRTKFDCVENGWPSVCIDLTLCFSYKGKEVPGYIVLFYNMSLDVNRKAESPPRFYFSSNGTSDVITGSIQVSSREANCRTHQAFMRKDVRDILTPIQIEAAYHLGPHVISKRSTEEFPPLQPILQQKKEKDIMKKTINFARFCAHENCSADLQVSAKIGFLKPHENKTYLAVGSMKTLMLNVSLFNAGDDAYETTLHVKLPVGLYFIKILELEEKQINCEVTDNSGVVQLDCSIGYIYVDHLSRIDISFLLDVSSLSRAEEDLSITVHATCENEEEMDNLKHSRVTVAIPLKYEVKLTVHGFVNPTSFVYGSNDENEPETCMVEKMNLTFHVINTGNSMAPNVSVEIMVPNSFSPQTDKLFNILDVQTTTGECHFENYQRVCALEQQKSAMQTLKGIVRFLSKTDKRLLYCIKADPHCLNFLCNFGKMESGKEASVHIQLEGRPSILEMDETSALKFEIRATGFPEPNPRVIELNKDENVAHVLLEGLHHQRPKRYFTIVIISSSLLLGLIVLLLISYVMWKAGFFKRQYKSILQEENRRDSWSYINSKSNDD
Sequence of Beta-adrenergic receptor kinase 1 (Homo sapiens) (P25098 whole entry, looked up): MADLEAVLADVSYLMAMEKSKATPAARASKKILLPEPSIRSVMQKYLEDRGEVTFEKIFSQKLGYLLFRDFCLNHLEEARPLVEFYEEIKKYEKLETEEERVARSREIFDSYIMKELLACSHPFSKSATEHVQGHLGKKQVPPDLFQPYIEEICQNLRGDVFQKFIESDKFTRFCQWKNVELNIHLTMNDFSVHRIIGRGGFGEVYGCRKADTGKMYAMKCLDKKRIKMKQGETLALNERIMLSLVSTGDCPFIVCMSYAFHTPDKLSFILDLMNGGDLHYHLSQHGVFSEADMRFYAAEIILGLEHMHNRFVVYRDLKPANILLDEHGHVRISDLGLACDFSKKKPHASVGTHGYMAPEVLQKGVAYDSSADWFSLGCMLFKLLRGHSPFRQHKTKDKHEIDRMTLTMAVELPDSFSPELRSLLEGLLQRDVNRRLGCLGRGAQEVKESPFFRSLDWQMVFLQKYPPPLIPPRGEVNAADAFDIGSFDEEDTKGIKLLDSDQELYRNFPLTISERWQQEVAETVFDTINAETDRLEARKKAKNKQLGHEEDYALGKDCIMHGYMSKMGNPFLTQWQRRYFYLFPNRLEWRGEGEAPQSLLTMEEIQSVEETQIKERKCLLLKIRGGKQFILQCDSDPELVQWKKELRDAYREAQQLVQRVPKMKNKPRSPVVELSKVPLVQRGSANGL
Sequence of ATP-binding cassette sub-family B member 6 (Homo sapiens) (Q9NP58 whole entry, looked up): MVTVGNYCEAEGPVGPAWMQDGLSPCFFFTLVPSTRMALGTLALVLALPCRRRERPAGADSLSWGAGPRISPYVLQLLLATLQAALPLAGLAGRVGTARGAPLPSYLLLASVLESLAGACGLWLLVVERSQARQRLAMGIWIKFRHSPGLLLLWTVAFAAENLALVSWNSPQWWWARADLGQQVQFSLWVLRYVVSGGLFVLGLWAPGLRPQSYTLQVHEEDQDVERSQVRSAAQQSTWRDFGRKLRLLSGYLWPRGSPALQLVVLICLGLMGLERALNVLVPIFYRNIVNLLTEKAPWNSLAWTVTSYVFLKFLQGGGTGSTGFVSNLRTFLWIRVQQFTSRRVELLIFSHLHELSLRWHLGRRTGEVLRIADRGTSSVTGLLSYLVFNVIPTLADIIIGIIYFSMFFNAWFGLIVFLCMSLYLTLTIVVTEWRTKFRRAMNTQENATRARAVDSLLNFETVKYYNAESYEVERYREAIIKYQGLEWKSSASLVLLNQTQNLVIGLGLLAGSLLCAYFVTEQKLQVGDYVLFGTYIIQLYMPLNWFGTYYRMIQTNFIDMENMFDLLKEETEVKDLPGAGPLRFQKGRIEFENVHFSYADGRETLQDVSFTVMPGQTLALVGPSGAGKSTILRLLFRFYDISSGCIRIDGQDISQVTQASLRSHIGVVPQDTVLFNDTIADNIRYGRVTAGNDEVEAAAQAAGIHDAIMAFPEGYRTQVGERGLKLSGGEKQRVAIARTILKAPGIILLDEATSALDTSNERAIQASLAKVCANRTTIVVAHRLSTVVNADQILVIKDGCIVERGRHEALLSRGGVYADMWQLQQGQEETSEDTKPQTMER
Sequence of AP-2 complex subunit beta (Homo sapiens) (P63010 whole entry, looked up, the tested form may be a part, one chain of several): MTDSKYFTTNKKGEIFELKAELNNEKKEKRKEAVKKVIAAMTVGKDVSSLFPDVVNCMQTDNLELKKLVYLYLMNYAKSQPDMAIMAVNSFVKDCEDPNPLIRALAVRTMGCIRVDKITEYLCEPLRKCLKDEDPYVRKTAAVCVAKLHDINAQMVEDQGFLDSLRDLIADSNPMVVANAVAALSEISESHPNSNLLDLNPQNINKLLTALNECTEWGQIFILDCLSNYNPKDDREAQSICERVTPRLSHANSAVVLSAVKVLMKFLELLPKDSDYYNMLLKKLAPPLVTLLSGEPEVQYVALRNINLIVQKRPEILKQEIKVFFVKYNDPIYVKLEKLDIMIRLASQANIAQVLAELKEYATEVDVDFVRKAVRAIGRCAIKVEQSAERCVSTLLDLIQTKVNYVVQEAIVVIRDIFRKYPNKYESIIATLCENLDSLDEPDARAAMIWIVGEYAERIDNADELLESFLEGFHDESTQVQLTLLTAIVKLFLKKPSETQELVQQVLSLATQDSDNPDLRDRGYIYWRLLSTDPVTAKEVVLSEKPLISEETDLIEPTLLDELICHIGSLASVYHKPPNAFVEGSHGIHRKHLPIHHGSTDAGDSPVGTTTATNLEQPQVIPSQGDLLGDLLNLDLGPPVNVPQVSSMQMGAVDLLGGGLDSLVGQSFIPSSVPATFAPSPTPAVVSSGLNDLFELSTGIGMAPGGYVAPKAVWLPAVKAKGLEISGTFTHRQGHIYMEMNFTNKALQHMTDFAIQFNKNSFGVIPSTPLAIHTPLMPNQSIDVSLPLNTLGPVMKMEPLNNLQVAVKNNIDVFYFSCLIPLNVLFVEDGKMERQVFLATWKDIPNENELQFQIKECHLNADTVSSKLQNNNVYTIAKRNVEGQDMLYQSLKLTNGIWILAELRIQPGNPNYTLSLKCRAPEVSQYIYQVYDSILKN

Take `COc1ccc(-c2cc(C(=O)N3CCOCC3)c3cc(C)ccc3n2)cc1`: in test [1], the percent of DMSO control GFP was 91.1% (inactive). Besides, the figures for the GFP response vs DMSO in [2] and in test [4] were 102% (inactive) and 110% (inactive), respectively. Moreover, the percent response of DMSO control in test [3] was 101% (inactive). Further, in test [5], the GFP response, % of DMSO was 107% (inactive). For the same molecule, in [6], the double positive events was 73.1%. In addition, the vesicle binding response in test [6] was 206% (inactive). For the same molecule, the inhibition in test [7] was -8.78% (inactive); in test [11], 9.71% (inactive); in test [15] it was 7% (inactive). Also, the superoxide response (% of plate) in test [8] was 92% (inactive). Moreover, the aptamer binding inhibition in [9] is 1% (inactive). Also, the figures for the response in test [10] and in [12] were -16.3% (inactive) and -6.37% (inactive), respectively. In addition, the binding (% of control) in test [13] was 104% (inactive). Also, in test [14], the efflux inhibition (fraction of control) was -0.09 (inactive). The differentiation response in test [16] was 9.79% (inactive).

As to `NS(=O)(=O)c1ccc(CNC(=O)c2cc(-c3ccccc3)nc3ccccc23)cc1`, the percent of DMSO control GFP in [1] was 98.8% (inactive). The GFP response vs DMSO is 109% (inactive) in [2] and 95.3% (inactive) in [4]. Also, the percent response of DMSO control in test [3] was 104% (inactive). Further, the GFP response, % of DMSO in [5] is 97.5% (inactive). This molecule displayed a double positive events in [6] of 59.3%. The vesicle binding response in test [6] is 220% (inactive). Moreover, the figures for the inhibition in test [7], in test [11] and in test [15] were -7.72% (inactive), 16% (inactive) and 1% (inactive), respectively. Besides, in [8], the superoxide response (% of plate) is 104% (inactive). In test [9], the aptamer binding inhibition was 2% (inactive). Further, the figures for the response in [10] and in [12] were -8.54% (inactive) and -3.46% (inactive), respectively. Moreover, in test [13], the binding (% of control) is 98% (inactive). Moreover, the efflux inhibition (fraction of control) in test [14] was -0.1 (inactive). Further, the differentiation response in [16] was 5.13% (inactive).

Regarding `COc1ccc(CCNC(=O)c2ccc(Cl)cc2)cc1OC`, the percent of DMSO control GFP in [1] is 103% (inactive). Moreover, the GFP response vs DMSO in [2] is 109% (inactive); in [4], 121% (inactive). Also, in [3], the percent response of DMSO control was 107% (inactive). Further, in test [5], the GFP response, % of DMSO was 111% (inactive). In addition, the double positive events in test [6] is 59.6%. For the same molecule, the vesicle binding response in test [6] was 196% (inactive). In addition, the inhibition in [7] was 2.93% (inactive); in [11] it was -0.98% (inactive); in [15], -7% (inactive). Besides, the superoxide response (% of plate) in [8] was 107% (inactive). In test [9], the aptamer binding inhibition was -1% (inactive). The response was 6.98% (inactive) in test [10] and -0.59% (inactive) in [12]. In addition, in test [13], the binding (% of control) is 104% (inactive). In [14], the efflux inhibition (fraction of control) is 0.39 (inactive). The differentiation response in [16] was -17.7% (inactive).

Turning to `COc1c2c(nc3occc13)C(CC=C(C)C)(OC)C(O)CC2` (stereo not drawn), the percent of DMSO control GFP in test [1] is 89.1% (inactive). Also, the GFP response vs DMSO in test [2] is 131% (inactive); in [4], 95.7% (inactive). The percent response of DMSO control in test [3] is 110% (inactive). Moreover, in test [5], the GFP response, % of DMSO was 98.2% (inactive). The double positive events in test [6] is 63.2%. Moreover, in [6], the vesicle binding response was 144% (inactive). For the same molecule, the inhibition in [7] is -4.21% (inactive); in [11], -9.37% (inactive); in test [15], 11% (inactive). Moreover, the superoxide response (% of plate) in test [8] was 95.4% (inactive). Also, the aptamer binding inhibition in [9] is 6% (inactive). Moreover, the response in test [10] is 3.58% (inactive); in [12], -1.04% (inactive). In addition, the binding (% of control) in test [13] was 103% (inactive). In addition, the efflux inhibition (fraction of control) in test [14] was 0.01 (inactive). Also, in test [16], the differentiation response was 3.28% (inactive).

Usually inhibition stands for the drop in the measured response relative to a control, in per cent.
